Assay in all cases: DAPPL (digital affinity profiling via proximity ligation, sequencing); 10 mM Tris-HCl pH 7.5, 50 mM NaCl, 1 mM DTT, 4% glycerol, room temperature, 30 min; GST-TFs on glutathione beads, 16-mer random dsDNA library, 0.1% formaldehyde crosslink after washing; high values mean tight binding
Conditions in all cases: protein: recombinant; tags: N-terminal GST; dsDNA, one strand shown

One test concerns the target T1, EHF (Homo sapiens, UniProt Q9NZC4 1-300).
T1 sequence: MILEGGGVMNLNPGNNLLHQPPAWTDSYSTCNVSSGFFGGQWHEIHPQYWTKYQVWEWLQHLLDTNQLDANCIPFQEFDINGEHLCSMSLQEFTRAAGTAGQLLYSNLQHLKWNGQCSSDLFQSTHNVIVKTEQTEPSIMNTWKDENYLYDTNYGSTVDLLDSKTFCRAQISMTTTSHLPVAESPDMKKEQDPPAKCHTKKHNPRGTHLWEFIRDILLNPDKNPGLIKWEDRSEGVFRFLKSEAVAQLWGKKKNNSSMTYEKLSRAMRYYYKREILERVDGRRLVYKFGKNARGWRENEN
A digest of the protocol: (§1)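 GST fusions of human transcription factors were expressed in yeast and captured with glutathione beads. Once given DNA barcodes and pooled alongside a tag-only sample, they were incubated for 30 min at room temperature with 200 nmole of a random double-stranded 16-mer DNA library in Tris/NaCl/DTT/glycerol buffer, then washed, crosslinked (0.1% formaldehyde), proximity-ligated, PCR-amplified and sequenced on an Illumina NextSeq500. The binding signal of each hexamer is its read frequency for a factor divided by its frequency for the tag-only sample.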

The target of the next test is T2, ELF3 (Homo sapiens, UniProt P78545 1-371).
T2 sequence: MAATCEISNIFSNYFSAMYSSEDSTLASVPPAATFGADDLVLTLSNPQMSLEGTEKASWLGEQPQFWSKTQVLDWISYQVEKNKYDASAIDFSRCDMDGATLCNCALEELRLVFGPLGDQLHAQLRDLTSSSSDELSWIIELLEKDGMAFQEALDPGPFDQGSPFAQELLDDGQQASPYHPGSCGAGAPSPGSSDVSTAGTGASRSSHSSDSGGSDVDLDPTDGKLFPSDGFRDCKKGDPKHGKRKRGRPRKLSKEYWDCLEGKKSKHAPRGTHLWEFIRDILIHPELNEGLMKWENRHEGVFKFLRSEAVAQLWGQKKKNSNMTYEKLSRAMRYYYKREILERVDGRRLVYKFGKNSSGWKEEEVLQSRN
The method, boiled down: as §1

A further test addresses CRX (Homo sapiens, UniProt O43186 1-299). The method, boiled down:
as §1

The target of the next test is T3, ELF5 (Homo sapiens, UniProt Q9UKW6-2 1-255).
T3 sequence: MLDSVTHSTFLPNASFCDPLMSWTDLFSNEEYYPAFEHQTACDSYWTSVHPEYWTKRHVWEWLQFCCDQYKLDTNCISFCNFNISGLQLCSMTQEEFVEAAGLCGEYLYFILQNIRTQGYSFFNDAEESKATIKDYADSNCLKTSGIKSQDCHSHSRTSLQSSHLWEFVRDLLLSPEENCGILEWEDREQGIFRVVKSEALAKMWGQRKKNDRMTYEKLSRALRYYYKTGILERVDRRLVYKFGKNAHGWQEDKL
The method, boiled down: as §1

For a further test, the target named is SPI1 (Homo sapiens, UniProt P17947 1-270). A digest of the protocol:
as §1

For another test, the target named is T4, SPDEF (Homo sapiens, UniProt O95238 1-335).
T4 sequence: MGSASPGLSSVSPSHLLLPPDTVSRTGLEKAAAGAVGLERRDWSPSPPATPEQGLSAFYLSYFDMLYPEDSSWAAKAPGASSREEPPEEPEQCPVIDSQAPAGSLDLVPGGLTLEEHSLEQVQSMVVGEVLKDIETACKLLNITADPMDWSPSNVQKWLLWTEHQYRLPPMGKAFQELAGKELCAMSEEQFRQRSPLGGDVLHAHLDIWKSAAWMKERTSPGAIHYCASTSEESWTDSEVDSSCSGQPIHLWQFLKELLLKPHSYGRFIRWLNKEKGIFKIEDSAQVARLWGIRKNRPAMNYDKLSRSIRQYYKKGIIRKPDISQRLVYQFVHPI
A digest of the protocol: as §1

In another test the target is ELF1 (Homo sapiens, UniProt P32519 1-619). The method, boiled down: as §1
Chain of ELF1 (P32519 whole entry): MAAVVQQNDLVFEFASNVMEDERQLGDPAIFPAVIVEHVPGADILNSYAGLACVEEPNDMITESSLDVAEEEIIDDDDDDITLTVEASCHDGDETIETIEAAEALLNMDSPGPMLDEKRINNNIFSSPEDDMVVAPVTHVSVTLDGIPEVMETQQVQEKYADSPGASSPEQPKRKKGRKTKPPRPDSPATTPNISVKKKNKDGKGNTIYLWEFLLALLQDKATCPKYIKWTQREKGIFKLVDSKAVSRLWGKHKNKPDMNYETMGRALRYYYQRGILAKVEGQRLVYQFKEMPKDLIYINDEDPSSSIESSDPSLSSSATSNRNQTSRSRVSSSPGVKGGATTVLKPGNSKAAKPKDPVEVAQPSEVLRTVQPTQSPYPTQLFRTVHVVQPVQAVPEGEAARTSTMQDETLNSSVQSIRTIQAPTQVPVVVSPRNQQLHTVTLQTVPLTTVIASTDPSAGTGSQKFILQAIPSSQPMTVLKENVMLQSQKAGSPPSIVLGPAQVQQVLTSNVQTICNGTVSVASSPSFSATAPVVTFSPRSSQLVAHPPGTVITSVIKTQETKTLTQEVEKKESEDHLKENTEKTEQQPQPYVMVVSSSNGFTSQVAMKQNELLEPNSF
In a further test the target is ETV6 (Homo sapiens, UniProt P41212 1-452). A digest of the protocol: as §1
Chain of ETV6 (P41212 whole entry): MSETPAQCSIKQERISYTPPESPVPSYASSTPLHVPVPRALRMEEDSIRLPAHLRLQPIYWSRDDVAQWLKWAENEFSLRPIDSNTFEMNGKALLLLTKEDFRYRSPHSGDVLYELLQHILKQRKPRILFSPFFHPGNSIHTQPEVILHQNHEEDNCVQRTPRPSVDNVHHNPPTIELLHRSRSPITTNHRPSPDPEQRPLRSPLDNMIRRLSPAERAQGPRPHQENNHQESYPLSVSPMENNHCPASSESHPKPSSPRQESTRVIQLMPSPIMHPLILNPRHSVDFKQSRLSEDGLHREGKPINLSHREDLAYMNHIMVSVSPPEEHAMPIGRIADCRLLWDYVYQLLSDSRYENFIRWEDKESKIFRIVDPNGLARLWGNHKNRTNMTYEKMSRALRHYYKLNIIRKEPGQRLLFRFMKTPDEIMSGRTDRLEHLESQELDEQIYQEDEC
The next test deals with T5, ETV3 (Homo sapiens, UniProt P41162-2 1-143).
T5 sequence: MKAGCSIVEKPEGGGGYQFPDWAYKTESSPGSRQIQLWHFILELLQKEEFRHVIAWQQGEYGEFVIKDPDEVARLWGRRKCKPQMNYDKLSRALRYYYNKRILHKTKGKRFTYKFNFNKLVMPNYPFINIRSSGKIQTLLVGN
A digest of the protocol: as §1

This passage reports binding signal results from article PMC7862700, “An all-to-all approach to the identification of sequence-specific readers for epigenetic DNA modifications on cytosine”.

Chain of CRX (O43186 whole entry): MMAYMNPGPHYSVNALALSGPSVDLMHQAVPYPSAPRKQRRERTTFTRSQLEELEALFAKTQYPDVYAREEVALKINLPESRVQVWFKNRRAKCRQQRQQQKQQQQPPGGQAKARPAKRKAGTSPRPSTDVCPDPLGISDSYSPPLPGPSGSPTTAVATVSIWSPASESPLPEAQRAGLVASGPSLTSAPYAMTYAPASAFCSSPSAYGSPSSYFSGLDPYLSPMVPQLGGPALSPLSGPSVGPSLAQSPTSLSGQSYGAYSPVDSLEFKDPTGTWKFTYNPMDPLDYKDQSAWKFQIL

With GAGCTA, the binding signal is 1 fold enrichment (6-mer frequency, TF over GST control) with EHF and 1.02 fold enrichment (6-mer frequency, TF over GST control) with ELF3.

For TATCGG, the binding signal with CRX is 1.1 fold enrichment (6-mer frequency, TF over GST control).

Consider GTTTAG, for which the binding signal with CRX was 1 fold enrichment (6-mer frequency, TF over GST control).

As to TAAGGA, the binding signal is 1.22 fold enrichment (6-mer frequency, TF over GST control) in the test with CRX and 1.32 fold enrichment (6-mer frequency, TF over GST control) with ELF5.

In the case of GTGTAA, the binding signal was 1.04 fold enrichment (6-mer frequency, TF over GST control) with SPI1 and 1.11 fold enrichment (6-mer frequency, TF over GST control) with ELF3.

On to GCGGAT, for which the binding signal with CRX is 1.2 fold enrichment (6-mer frequency, TF over GST control); in the test with SPDEF, 1.25 fold enrichment (6-mer frequency, TF over GST control).

Take AGGACT: in the test with ELF1, the binding signal is 1 fold enrichment (6-mer frequency, TF over GST control).

In the case of GGCCAC, in the test with ELF1, the binding signal is 1.03 fold enrichment (6-mer frequency, TF over GST control).

As to AAGGGG, the binding signal with SPI1 is 1.36 fold enrichment (6-mer frequency, TF over GST control).

As for AGTTCA, the binding signal with SPI1 was 1.01 fold enrichment (6-mer frequency, TF over GST control).

For the sequence CGGTAA, the binding signal with ELF5 is 1.05 fold enrichment (6-mer frequency, TF over GST control).

In the case of CGGTAC, in the test with ELF5, the binding signal was 1.02 fold enrichment (6-mer frequency, TF over GST control).

Take GCGCTA: the binding signal in the test with ETV6 is 1 fold enrichment (6-mer frequency, TF over GST control).

Regarding CGGAAT, the binding signal in the test with SPDEF was 1 fold enrichment (6-mer frequency, TF over GST control); with ETV3 it was 1.02 fold enrichment (6-mer frequency, TF over GST control); in the test with ETV6, 1.01 fold enrichment (6-mer frequency, TF over GST control).

Turning to GGGAAG, the binding signal with ETV6 was 1.04 fold enrichment (6-mer frequency, TF over GST control).
